# Data from PubChem BioAssay AID1159580 (chemical genetic matrix, 2015).
# Among all 5,500 compounds or so, about 2,000 (36%) were called active. Not shown: some 18% with an inconclusive outcome. The list shows a part of the results. Values without a mark were called inactive. Cut-off read from the data, not from the text of the source: active = normalized growth mostly below about 0.91 (no sharp cut-off); inconclusive = no clear call, values can overlap the other calls; inactive = mostly above about 0.92.
# Assay: chemical genetic growth profiling, strain panel (AID 1159580);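 note: tested at 20 µM; growth read once vehicle control cultures reached saturation at 30 °C; 1 = growth at the plate median or of vehicle wells; lower values mean less growth of the strain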
# Conditions: S. cerevisiae deletion strains, growth OD
# [1] = locus YAL040C, strain CLN3, active compounds read low
# [2] = locus YCL061C, strain MRC1 (second series), active compounds read low
# [3] = locus YDR363W, strain ESC2, active compounds read low
# [4] = locus YER002W, strain NOP16, active compounds read low
# [5] = locus YMR263W, strain SAP30, active compounds read low
# [6] = locus YNL175C, strain NOP13, active compounds read low
# [7] = locus YNL224C, strain SQS1, active compounds read low
# [8] = locus YNL322C, strain KRE1, active compounds read low
# [9] = locus YOR083W, strain WHI5 (second series), active compounds read low
# [10] = locus YPL055C, strain LGE1, active compounds read low
# [11] = locus YPL241C, strain CIN2, active compounds read low
smiles,measurement,setting,value
CN=C(NC#N)Nc1ccc(C2=NNC(=O)CC2C)cc1 (stereo not given),normalized growth,[1],1.08
same,normalized growth,[2],0.999
same,normalized growth,"locus YDR150W, strain NUM1, active compounds read low",1.01
same,normalized growth,[3],1.01
same,normalized growth,[4],0.986
same,normalized growth,"locus YGR078C, strain PAC10, active compounds read low",1
same,normalized growth,[5],1
same,normalized growth,"locus YMR307W, strain GAS1, active compounds read low",1
same,normalized growth,"locus YNL128W, strain TEP1, active compounds read low",1
same,normalized growth,[6],0.995
same,normalized growth,"locus YNL197C, strain WHI3, active compounds read low",0.994
same,normalized growth,[7],0.994
same,normalized growth,[8],0.986
same,normalized growth,[9],1
same,normalized growth,[10],0.996
same,normalized growth,[11],0.998
Cc1o[nH]c(=O)c1CC(N)C(=O)O (stereo not given),normalized growth,"locus YAL013W, strain DEP1, active compounds read low",0.998
same,normalized growth,[1],1
same,normalized growth,[2],1
same,normalized growth,[3],1.01
same,normalized growth,[4],0.997
same,normalized growth,"locus YGR229C, strain SMI1, active compounds read low",0.995
same,normalized growth,[5],0.999
same,normalized growth,"locus YNL153C, strain GIM3, active compounds read low",0.989
same,normalized growth,[6],1
same,normalized growth,[7],1.01
same,normalized growth,[8],1.01
same,normalized growth,[9],0.982
same,normalized growth,[10],1
same,normalized growth,[11],1.01
COC1CC2CCC(C)C(O)(O2)C(=O)C(=O)N2CCCCC2C(=O)OC(C(C)CC2CCC(O)C(OC)C2)CC(=O)C(C)/C=C(\C)C(O)C(OC)C(=O)C(C)CC(C)/C=C/C=C/C=C/1C (stereo not given),normalized growth,"locus YAL021C, strain ccr4, active compounds read low",0.0589 (active)
same,normalized growth,"locus YAL026C, strain drs2, active compounds read low",0.0607 (active)
same,normalized growth,"locus YAL030W, strain snc1, active compounds read low",0.057 (active)
same,normalized growth,"locus YBL061C, strain skt5, active compounds read low",0.0636 (active)
same,normalized growth,"locus YBR009C, strain hhf1, active compounds read low",0.0589 (active)
same,normalized growth,"locus YBR023C, strain chs3, active compounds read low",0.0647 (active)
same,normalized growth,"locus YBR171W, strain sec66, active compounds read low",0.0879 (active)
same,normalized growth,"locus YBR231C, strain swc5, active compounds read low",0.0671 (active)
same,normalized growth,"locus YBR279W, strain paf1, active compounds read low",0.061 (active)
same,normalized growth,"locus YCL011C, strain gbp2, active compounds read low",0.0563 (active)
same,normalized growth,"locus YCL016C, strain dcc1, active compounds read low",0.064 (active)
same,normalized growth,"locus YCL061C, strain MRC1, active compounds read low",0.0664 (active)
same,normalized growth,"locus YCL069W, strain vba3, active compounds read low",0.0634 (active)
same,normalized growth,"locus YCR088W, strain abp1, active compounds read low",0.0633 (active)
same,normalized growth,"locus YDL005C, strain med2, active compounds read low",0.105 (active)
same,normalized growth,"locus YDL040C, strain nat1, active compounds read low",0.062 (active)
same,normalized growth,"locus YDR001C, strain nth1, active compounds read low",0.062 (active)
same,normalized growth,"locus YDR069C, strain doa4, active compounds read low",0.0638 (active)
same,normalized growth,"locus YDR137W, strain rgp1, active compounds read low",0.108 (active)
same,normalized growth,"locus YDR159W, strain sac3, active compounds read low",0.0822 (active)
same,normalized growth,"locus YDR195W, strain ref2",0.107 (active)
same,normalized growth,"locus YDR297W, strain sur2, active compounds read low",0.0574 (active)
same,normalized growth,"locus YDR334W, strain swr1, active compounds read low",0.0661 (active)
same,normalized growth,"locus YDR335W, strain msn5, active compounds read low",0.0641 (active)
same,normalized growth,"locus YDR392W, strain spt3, active compounds read low",0.0747 (active)
same,normalized growth,"locus YEL003W, strain gim4, active compounds read low",0.0561 (active)
same,normalized growth,"locus YEL037C, strain rad23, active compounds read low",0.06 (active)
same,normalized growth,"locus YEL061C, strain CIN8 (second series), active compounds read low",0.0638 (active)
same,normalized growth,"locus YER015W, strain faa2, active compounds read low",0.063 (active)
same,normalized growth,"locus YER016W, strain bim1, active compounds read low",0.0636 (active)
same,normalized growth,"locus YER111C, strain swi4, active compounds read low",0.0777 (active)
same,normalized growth,"locus YER155C, strain BEM2 (second series), active compounds read low",0.0886 (active)
same,normalized growth,"locus YFR010W, strain ubp6, active compounds read low",0.0722 (active)
same,normalized growth,"locus YGL167C, strain pmr1, active compounds read low",0.106 (active)
same,normalized growth,"locus YGL173C, strain kem1, active compounds read low",0.0674 (active)
same,normalized growth,"locus YGL227W, strain vid30, active compounds read low",0.0637 (active)
same,normalized growth,"locus YGL240W, strain doc1, active compounds read low",0.0777 (active)
same,normalized growth,"locus YGL253W, strain hxk2, active compounds read low",0.0553 (active)
same,normalized growth,"locus YHR013C, strain ard1, active compounds read low",0.0984 (active)
same,normalized growth,"locus YHR027C, strain rpn1, active compounds read low",0.0663 (active)
same,normalized growth,"locus YHR030C, strain SLT2, active compounds read low",0.0959 (active)
same,normalized growth,"locus YHR079C, strain IRE1, active compounds read low",0.1 (active)
same,normalized growth,"locus YHR142W, strain chs7, active compounds read low",0.0702 (active)
same,normalized growth,"locus YJL092W, strain hpr5, active compounds read low",0.0602 (active)
same,normalized growth,"locus YJL095W, strain BCK1 (second series), active compounds read low",0.0568 (active)
same,normalized growth,"locus YJL095W, strain BCK1, active compounds read low",0.0941 (active)
same,normalized growth,"locus YJL115W, strain asf1, active compounds read low",0.0785 (active)
same,normalized growth,"locus YJL129C, strain trk1, active compounds read low",0.083 (active)
same,normalized growth,"locus YJL154C, strain vps35, active compounds read low",0.0627 (active)
same,normalized growth,"locus YJL164C, strain tpk1, active compounds read low",0.0565 (active)
same,normalized growth,"locus YJL166W, strain qcr8, active compounds read low",0.0582 (active)
same,normalized growth,"locus YJL187C, strain SWE1, active compounds read low",0.0583 (active)
same,normalized growth,"locus YJR066W, strain TOR1, active compounds read low",0.00105 (active)
same,normalized growth,"locus YKL160W, strain elf1, active compounds read low",0.0628 (active)
same,normalized growth,"locus YKR026C, strain gcn3, active compounds read low",0.0857 (active)
same,normalized growth,"locus YKR091W, strain srl3, active compounds read low",0.063 (active)
same,normalized growth,"locus YLL001W, strain dnm1, active compounds read low",0.0594 (active)
same,normalized growth,"locus YLL026W, active compounds read low",0.0565 (active)
same,normalized growth,"locus YLL041C, strain sdh2, active compounds read low",0.0584 (active)
same,normalized growth,"locus YLR027C, strain aat2, active compounds read low",0.056 (active)
same,normalized growth,"locus YLR113W, strain HOG1, active compounds read low",0.116 (active)
same,normalized growth,"locus YLR221C, strain rsa3, active compounds read low",0.0587 (active)
same,normalized growth,"locus YLR258W, strain gsy2, active compounds read low",0.0578 (active)
same,normalized growth,"locus YLR262C, strain YPT6 (second series), active compounds read low",0.0827 (active)
same,normalized growth,"locus YLR320W, strain mms22, active compounds read low",0.0745 (active)
same,normalized growth,"locus YLR342W, strain FKS1, active compounds read low",0.0654 (active)
same,normalized growth,"locus YLR357W, strain rsc2, active compounds read low",0.123 (active)
same,normalized growth,"locus YLR370C, strain arc18, active compounds read low",0.0626 (active)
same,normalized growth,"locus YLR384C, strain iki3, active compounds read low",0.0638 (active)
same,normalized growth,"locus YML120C, strain ndi1, active compounds read low",0.0575 (active)
same,normalized growth,"locus YMR058W, strain fet3, active compounds read low",0.0611 (active)
same,normalized growth,"locus YMR125W, strain sto1, active compounds read low",0.0751 (active)
same,normalized growth,"locus YMR129W, active compounds read low",0.0593 (active)
same,normalized growth,"locus YMR205C, strain PFK2, active compounds read low",0.077 (active)
same,normalized growth,"locus YMR231W, strain pep5, active compounds read low",0.0735 (active)
same,normalized growth,"locus YNL071W, strain lat1, active compounds read low",0.0603 (active)
same,normalized growth,"locus YNL183C, strain NPR1, active compounds read low",0.00606 (active)
same,normalized growth,"locus YNL209W, strain ssb2, active compounds read low",0.0636 (active)
same,normalized growth,"locus YNL248C, strain rpa49, active compounds read low",0.0637 (active)
same,normalized growth,"locus YNL322C, strain KRE1 (second series), active compounds read low",0.0917 (active)
same,normalized growth,"locus YNR049C, strain mso1, active compounds read low",0.0601 (active)
same,normalized growth,"locus YOR001W, strain rrp6, active compounds read low",0.0618 (active)
same,normalized growth,"locus YOR070C, strain gyp1, active compounds read low",0.0602 (active)
same,normalized growth,"locus YOR080W, strain dia2, active compounds read low",0.0718 (active)
same,normalized growth,"locus YOR083W, strain WHI5, active compounds read low",0.0613 (active)
same,normalized growth,"locus YOR106W, strain vam3, active compounds read low",0.0579 (active)
same,normalized growth,"locus YOR231W, strain MKK1, active compounds read low",0.101 (active)
same,normalized growth,"locus YOR265W, strain rbl2, active compounds read low",0.062 (active)
same,normalized growth,"locus YOR270C, strain vph1, active compounds read low",0.0796 (active)
same,normalized growth,"locus YOR290C, strain snf2, active compounds read low",0.0616 (active)
same,normalized growth,"locus YPL051W, strain arl3, active compounds read low",0.0737 (active)
same,normalized growth,"locus YPL078C, strain atp4, active compounds read low",0.0674 (active)
same,normalized growth,"locus YPL106C, strain sse1, active compounds read low",0.0858 (active)
same,normalized growth,"locus YPL240C, strain hsp82, active compounds read low",0.0583 (active)
same,normalized growth,"locus YPL256C, strain CLN2, active compounds read low",0.117 (active)
